± gives the standard deviation. In all, about 5,500 sequences were measured (“pre-steady-state target cleavage rate”: median about 0.1, highest 2% from about 0.64 on). The full list was thinned out, with the highest values kept by preference.

This experiment has as its system MIWI (PIWIL1) piRISC loaded with piRNA #2 (30 nt). Briefly: pre-steady-state target cleavage rate (min^-1); MIWI and MILI are mouse PIWI proteins and EfPiwi is from a freshwater sponge; tags in brackets are library labels; higher = faster piRNA-guided slicing of the target. The settings on record: guide: piRNA #2 5'p-UUAGGUAACCCAGUAGAUCCAGAGGAAUUC; auxiliary factor: 500 nM mouse GTSF1. How it is done: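 Cleave-'n-Seq: a library of target RNAs (target site embedded in constant flanks, ACAGCATTCCGCGTTAGTGATATCCG... 5' flank; DNA-blocked outside the site) at 0.1 nM was incubated with 1 nM active mouse MILI or MIWI piRISC (synthetic 5'-monophosphorylated piRNA guide) with or without 500 nM mouse GTSF1 at 33 °C for 1 min to 16 h. Uncleaved targets were sequenced and normalised to non-target controls, and the pooled three trials were fitted to a burst-and-steady-state model to give the pre-steady-state cleavage rate (min^-1; k3 is constrained to at most 1e-4). Sequence is the target site only; target names encode pairing extent (gX:gY) and contiguous / 1-mismatch / 2-mismatch / bulge geometry. Fits with R² ≤ 0 are excluded.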
Consider CAAUUCCUCUCCUUCUACUGGGUUACCUAA, for which the “pre-steady-state target cleavage rate” value turned out to be 0.613 ± 0.058.

In the case of CUUAUCCUCUGGAUCUACUGGUUACCUAA, the “pre-steady-state target cleavage rate” value was found to be 0.0947 ± 0.024.

As to CUUAAGGUCUGCAUCUAGUGGGUUACCUAA, the “pre-steady-state target cleavage rate” value is 0.0327 ± 0.0059.

Regarding GAAUUCCUCUGGUUCUACUGGGUUUCCUAA, the “pre-steady-state target cleavage rate” value stood at 0.923 ± 0.3.

For the sequence CAAUUCCUCUGGGUCUACUGGGUUACCUAA, the “pre-steady-state target cleavage rate” value turned out to be 0.562 ± 0.037.

On to CUUAAGGUCUGGAUCUCCUGGGUUACCUAA, for which the “pre-steady-state target cleavage rate” value is 0.0565 ± 0.013.

In the case of “CUUAAGCUCUGGAUCUACUGGGUUACCUAG [g2:g24:cont:t1G]”, the “pre-steady-state target cleavage rate” value is 0.0755 ± 0.013.

Consider CUAUACCUCUGGAUCUACUGGGUUACCUAA, for which the “pre-steady-state target cleavage rate” value came to 0.544 ± 0.084.

Consider CAAUUCCUCUGAGAUCUACUGGGUUACCUAA, for which the “pre-steady-state target cleavage rate” value was 0.545 ± 0.057.

In the case of CUAUUCCAUCUGGAUCUACUGGGUUACCUAA, the “pre-steady-state target cleavage rate” value amounted to 0.537 ± 0.053.

Consider CUUAAGCUCAGGAUCUACAGGGUUACCUAA, for which the “pre-steady-state target cleavage rate” value turned out to be 0.081 ± 0.014.

Consider CUUAUCCUCUGGAUCUACUGGGAUACCUAA, for which the “pre-steady-state target cleavage rate” value worked out at 0.302 ± 0.039.

As to CUUAAGGACUGGAUCUACUAGGUUACCUAA, the “pre-steady-state target cleavage rate” value was determined as 0.0835 ± 0.039.

Regarding GAAUUCCUCUGGAUCUACUGGGUGACCUAA, the “pre-steady-state target cleavage rate” value was 0.244 ± 0.038.

For CUUUUCCUCUCGAUCUACUGGGUUACGUAA, the “pre-steady-state target cleavage rate” value stood at 0.746 ± 0.034.

For the sequence CUUUUCCUCAGGAUCUACUGGGUUACCUAA, the “pre-steady-state target cleavage rate” value is 0.578 ± 0.054.

For the sequence CUUUUCCUCUGGAUCUACUGGGUUACCAUAA, the “pre-steady-state target cleavage rate” value amounted to 0.422 ± 0.047.

In the case of CUUAACCUCUGGAUCUACUGGAGUUACCUAA, the “pre-steady-state target cleavage rate” value worked out at 0.00317 ± 0.0031.

As for CUUUUCCUCUGGAUCUACUGAGUUACCUAA, the “pre-steady-state target cleavage rate” value came out at 0.727 ± 0.048.

As to CAAUUCCUUGGAUCUACUGGGUUACCUAA, the “pre-steady-state target cleavage rate” value amounted to 0.45 ± 0.061.

With CUAUUCCUCUCGAUCUACUGCGUUACCUAA, the “pre-steady-state target cleavage rate” value is 0.948 ± 0.092.

In the case of CUAUUCCUCUGGAUCUACUGGGUUUCCUAA, the “pre-steady-state target cleavage rate” value was 0.344 ± 0.053.

As for CUUAAGCUCCUGGAUCUACUGGGUUACCUAA, the “pre-steady-state target cleavage rate” value stood at 0.181 ± 0.021.

In the case of CUUAUCCUCUGGAUCUACUGGGUUACCAUAA, the “pre-steady-state target cleavage rate” value stood at 0.452 ± 0.06.

Turning to GAAUUCCUCUGGAUAUACUGGGUUACCUAA, the “pre-steady-state target cleavage rate” value amounted to 0.551 ± 0.038.

For the sequence CUUAAGGAGUGGGAUCUACUGGGUUACCUAA, the “pre-steady-state target cleavage rate” value worked out at 0.0146 ± 0.0073.

Regarding CUAUUCCUCUGGAUCUACUGGGUUACCAAA, the “pre-steady-state target cleavage rate” value is 0.477 ± 0.061.

Turning to CAAUUCCUCACGAUCUACUGGGUUACCUAA, the “pre-steady-state target cleavage rate” value came out at 0.784 ± 0.05.

For the sequence CAAUUCCUCUGGUUCUACUGGGUAACCUAA, the “pre-steady-state target cleavage rate” value is 0.162 ± 0.032.

Take CUAUUCCUCUCGAUCUACUGGGUUACCAAA: the “pre-steady-state target cleavage rate” value was determined as 0.711 ± 0.047.

CUUAUCCUCUGGAUCUUCUGGGUUACGUAA: the “pre-steady-state target cleavage rate” value came out at 0.45 ± 0.055.

In the case of GAAUUCCUCACCAUCUACUGGGUUACCUAA, the “pre-steady-state target cleavage rate” value stood at 0.455 ± 0.051.

In the case of CAAUUCCUCUGGAUCUACUGGGUUACCUGA, the “pre-steady-state target cleavage rate” value is 0.328 ± 0.086.

Regarding GAAAUCCUCUGGAUCUACUGGGUUACGUAA, the “pre-steady-state target cleavage rate” value was found to be 0.532 ± 0.058.

Regarding CUUUUCCUCUGCAUCUACUGCGUUACCUAA, the “pre-steady-state target cleavage rate” value worked out at 0.49 ± 0.037.

For CAAUUCGUCUGGAUCUACUGCGUUACCUAA, the “pre-steady-state target cleavage rate” value turned out to be 0.376 ± 0.044.

As to GAAUUCCUCUGGAUACUACUGGGUUACCUAA, the “pre-steady-state target cleavage rate” value was determined as 0.373 ± 0.056.

Consider GAAUUCCUCUGGAUCUGCUGGGUUACCUAA, for which the “pre-steady-state target cleavage rate” value came out at 0.213 ± 0.044.

As for CUUAAGGACUGGAUUCUACUGGGUUACCUAA, the “pre-steady-state target cleavage rate” value amounted to 0.0274 ± 0.024.

For the sequence CAAUUCCUCUGGAUUCUACUGGGUUACCUAA, the “pre-steady-state target cleavage rate” value was found to be 0.473 ± 0.059.

For CAAUUCCUCUGCUUCUACUGGGUUACCUAA, the “pre-steady-state target cleavage rate” value was determined as 0.653 ± 0.056.

With GAAUUCCUCUGGAUCUACUGGGUUAGCCUAA, the “pre-steady-state target cleavage rate” value came to 0.299 ± 0.036.

In the case of GAAUUCCACUCGAUCUACUGGGUUACCUAA, the “pre-steady-state target cleavage rate” value was found to be 0.564 ± 0.056.

For the sequence CUAUUCCUCUGCUUCUACUGGGUUACCUAA, the “pre-steady-state target cleavage rate” value worked out at 0.516 ± 0.04.

Take CAAUUCCUCUGGAUCUACUGGUGUUACCUAA: the “pre-steady-state target cleavage rate” value stood at 0.0066 ± 0.0037.

As for CUUUUCCUCAGGAUCUACUGGGUUACGUAA, the “pre-steady-state target cleavage rate” value came to 0.523 ± 0.067.

For CUUAUCCUCUGGAUCUAGUGGGAUACCUAA, the “pre-steady-state target cleavage rate” value is 0.0912 ± 0.02.

On to CAAUUCCUCAGGAUCUACUGGGUUACCUAA, for which the “pre-steady-state target cleavage rate” value was determined as 0.695 ± 0.062.

As to CUUUUCCUCUGAUCUACUGGGUUACCUAA, the “pre-steady-state target cleavage rate” value turned out to be 0.304 ± 0.036.

In the case of GAAUUCCUCUGGAUUCUACUGGGUUACCUAA, the “pre-steady-state target cleavage rate” value worked out at 0.224 ± 0.036.

As for CAAUUCCUCUGGAUCUCCUGGGUUACCUAA, the “pre-steady-state target cleavage rate” value came out at 0.231 ± 0.051.

On to CUUAAGGUCUGGAACUAGUGGGUUACCUAA, for which the “pre-steady-state target cleavage rate” value is 0.0577 ± 0.017.

On to CUUAAGGAGUAGAUCUACUGGGUUACCUAA, for which the “pre-steady-state target cleavage rate” value turned out to be 0.00567 ± 0.0048.

As for CAAUUCCUCAGGAUCUACUGGGUUACCUUA, the “pre-steady-state target cleavage rate” value turned out to be 0.604 ± 0.075.

Regarding CUUUUCCUCUGGAUCUACUGGGUUACAUAA, the “pre-steady-state target cleavage rate” value is 0.738 ± 0.042.

Regarding CAAUUCCUCUCGAUCUACUGGGUUACCUAA, the “pre-steady-state target cleavage rate” value worked out at 0.822 ± 0.063.

Consider CUUAUCCUCGUGGAUCUACUGGGUUACCUAA, for which the “pre-steady-state target cleavage rate” value was determined as 0.161 ± 0.032.

Consider CAAUUCCUCUAGAUCUACUGGGUUACCUAA, for which the “pre-steady-state target cleavage rate” value is 0.807 ± 0.047.

In the case of CUUAAGGACUGGAUCUUCUGGGUUACCUAA, the “pre-steady-state target cleavage rate” value was found to be 0.0593 ± 0.037.

For the sequence CUUAUCCUCUGGAUCUACUGGGUUAUCCUAA, the “pre-steady-state target cleavage rate” value came to 0.413 ± 0.057.

Regarding CUAUUCCUCUGGAUCUACUCCGUUACCUAA, the “pre-steady-state target cleavage rate” value came to 0.0198 ± 0.0061.

Take “CUUAAGGAGAGGAUCUACUGGGUUACCUAC [g2:g20:cont:t1C]”: the “pre-steady-state target cleavage rate” value came out at 0.0183 ± 0.0054.

Take CAAUUCCUCCGGAUCUACUGGGUUACCUAA: the “pre-steady-state target cleavage rate” value was 0.677 ± 0.096.

In the case of CUUAUCCUCUGGAUCUACUGGGAUUCCUAA, the “pre-steady-state target cleavage rate” value was determined as 0.103 ± 0.04.

Regarding CUUAUCCUCUGGAUUACUGGGUUACCUAA, the “pre-steady-state target cleavage rate” value was 0.481 ± 0.04.

GAAUUCCACAGGAUCUACUGGGUUACCUAA: the “pre-steady-state target cleavage rate” value is 0.408 ± 0.05.

Regarding CUUUUCCUCUGGAUCUUCUGGGAUACCUAA, the “pre-steady-state target cleavage rate” value amounted to 0.146 ± 0.022.

Regarding CAAUACCUCAGGAUCUACUGGGUUACCUAA, the “pre-steady-state target cleavage rate” value worked out at 0.656 ± 0.061.

In the case of GAAUUGCUCAGGAUCUACUGGGUUACCUAA, the “pre-steady-state target cleavage rate” value turned out to be 0.168 ± 0.037.

Regarding CAAUUCCUCUGGAACUACUGGGUUACGUAA, the “pre-steady-state target cleavage rate” value is 0.517 ± 0.048.

For CUAUUCCUCUGGAACUACUGGGUUUCCUAA, the “pre-steady-state target cleavage rate” value was determined as 0.337 ± 0.12.

Take CAAUUCCAUCUGGAUCUACUGGGUUACCUAA: the “pre-steady-state target cleavage rate” value was found to be 0.568 ± 0.064.

With CAUUUCCUCUGGUUCUACUGGGUUACCUAA, the “pre-steady-state target cleavage rate” value was determined as 0.772 ± 0.046.

On to CAAUUCCUCUGGAUCCUACUGGGUUACCUAA, for which the “pre-steady-state target cleavage rate” value stood at 0.29 ± 0.055.

Regarding GAAUUCCUCUGGAUCUAGUGGGUUUCCUAA, the “pre-steady-state target cleavage rate” value came to 0.108 ± 0.019.
